The source of these data is PubChem BioAssay (NCATS).

In assay [1] the target is Tumor necrosis factor (Homo sapiens) (UniProt P01375). In words: qHTS assay to identify small molecules that stimulate Tumor Necrosis Factor-alpha (TNF-alpha) secretion (AID 651757; active means well fitted curve in the direction sought with a large enough effect in the signal ratio; the % refers to the signal ratio; further: 0% is about no effect). Particulars: Human cells, HTRF 665/615 ratio; series mostly up to 92.2 µM. The gist of the method:
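Secreted TNF-alpha from compound-treated THP-1 cells (17 hrs, 37 C) was quantified with a homogeneous time-resolved fluorescence antibody assay.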
On the technique in general: Quantitative high-throughput screening tests each substance at several concentrations.

Assay [2] in a line: qHTS assay to identify small molecules that stimulate interleukin-8 (IL-8) secretion (AID 651758; active means well fitted activation curve with a large enough effect in the signal ratio; the % refers to the signal ratio; further: 0% is about no effect). Particulars: HTRF ratio (665/615); series mostly up to 92.2 µM. The source says:
National Center for Advancing Translational Sciences [NCATS]
NIH Chemical Genomics Center [NCGC]
National Institutes of Environmental Health Sciences [NIEHS]
National Toxicology Program [NTP]
Interleukin-8 is a 8 kDa chemokine produced by macrophages and other cells like epithelial cells that is often associated with inflammation. Interleukin-8 secretion is a key parameter in localized inflammation. There is a growing concern for some of environmental chemicals which may contribute the increasing the incidence of inflammation. A homogeneous IL-8 assay using Time Resolved fluorescence (HTRF) technology based on Time Resolved Fluorescent Resonance Energy Transfer (TR-FRET) allows to measure IL-8 secreted from the cells in a 1536-well plate format.
THP-1 cells were dispensed at 2000 cells/5ul/well in 1536-well white solid plates. After addition of 23 nl of compound, positive controls and DMSO only, the assay plates were incubated at 37 C for 16 hrs, followed by addition of 5 uL of mixture of cryptate labeled and XL665 labeled anti-IL-8 antibodies. After the assay plates were incubated at room temperature for 1-3 hrs, the plates were measured by an EnVision plate reader.

The target in assay [3] is Peroxisome proliferator-activated receptor alpha (Homo sapiens) (UniProt Q07869). In words: qHTS assay for small molecule agonists of the peroxisome proliferator-activated receptor alpha (PPARalpha) signaling pathway (AID 651778). Further: % of control where 0% means no effect. Particulars: PathHunter PPARalpha complementation, chemiluminescence, 6 h; stronger effect = higher value. The gist of the method: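 Cells plated at 2,000/well and held overnight at 37 C, 5% CO2, then compound added by pin tool for 6 hr; after PathHunter detection reagent and 60 min at room temperature, chemiluminescence from enzyme complementation was read.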

The target of assay [4] is Nuclear receptor ROR-gamma (Homo sapiens) (UniProt P51449). In words: qHTS assay for small molecule antagonists of the retinoid-related orphan receptor gamma (ROR-gamma) signaling pathway (AID 651802). Further: nearly all actives have a fitted effect of over 60% in size. Further: potency means the concentration at half of the fitted maximal effect. Particulars: ROR-gamma antagonist cell reporter assay; series mostly up to 92.2 µM. The gist of the method: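 Antagonism is scored as a fall in luminescence from a RORE-luciferase reporter in CHO cells expressing ROR under a TET-inducible promoter, measured 16hr after doxycycline induction in the presence of compound.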

Assay [5] in a line: qHTS assay for environmental chemicals that activate the Aryl hydrocarbon Receptor (AhR) signaling pathway (AID 651777). Further: % of control where 0% means no effect; nearly all actives have a fitted effect of over 15% in size. Particulars: 1A2-DRE human hepatoma cells, luciferase, 24 h; stronger effect = higher value. The essentials: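 Human hepatoma 1A2-DRE cells, stably carrying a dioxin response element and CYP1A2 promoter driving luciferase, were exposed to compounds for 24 hr at 37 C and 5% CO2. Luciferase signal was then read after 30 min One-Glo at room temperature.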

The target in assay [6] is Arylsulfatase A (Homo sapiens) (UniProt P15289). In words: qHTS screen for enhancers of Arylsulfatase A (ASA1): LOPAC Validation Assay (AID 720538). Particulars: ASA enzyme activity, LOPAC qHTS enhancer assay; series mostly up to 57.5 µM. The essentials: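 Cell-based enhancement test: residual ASA activity in SV40-transformed I179S patient fibroblasts is measured by pNCS turnover (0.5mM final, 14h, room temperature) following 48h compound incubation; higher fluorescence indicates activation.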

Assay [7] in a line: qHTS for compounds that reverse cellular toxicity of Amyloid beta (A-beta) peptide in yeast: LOPAC Validation Assay (AID 720559).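 Further: plate controls were DMSO for no effect and equimolar ferric chloride plus clioquinol rescue for full effect.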 Particulars: yeast expressing A-beta; series mostly up to 46.1 µM. The essentials: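 Here, A-beta-toxic yeast grow with test compounds at 30 C for 48 hr before optical density at 600 nm is recorded; data are normalized against DMSO and the FeCl3-clioquinol control.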

Assay [8] addresses Tyrosine-protein kinase Yes (Homo sapiens) (UniProt P07947). As to the kind of experiment: qHTS for small molecule inhibitors of Yes1 kinase: Primary Screen (AID 686947).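 Further: plate controls were DMSO with enzyme for no effect and no-enzyme DMSO wells for full effect; nearly all actives have a fitted effect of over 60% in size.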 Particulars: Yes1 kinase biochemical qHTS inhibition; series mostly up to 76.9 µM. The gist of the method:
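ADP-Glo luminescence readout; final 4 nM Yes1, 0.1 mM ATP, 0.3 mg/mL poly(E4Y), Tris pH 7.5, MgCl2, DTT, Brij-35. 20 min compound preincubation, 60 min reaction at RT. Normalized to DMSO wells with and without enzyme.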

A short description of assay [9]: qHTS for small molecule inhibitors of Yes1 kinase: Counter Assay (AID 686950).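 Further: no kinase present so only ADP-Glo detection of a fixed ADP amount is tested; luminescence from ADP-Glo reporting ADP in a fixed ATP and ADP mixture; 0% = DMSO wells with ATP plus ADP and -100% = ATP-only wells without ADP.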 Particulars: series mostly up to 76.9 µM. The essentials: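 Enzyme-free ADP-Glo interference check: compounds were preincubated 20 min in buffer, then an ATP/ADP mix (0.08 mM ATP, 0.02 mM ADP final) was added for 60 min at room temperature before two-step ADP-Glo luminescence detection.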

The target in assay [10] is Ubiquitin carboxyl-terminal hydrolase 2 (Homo sapiens) (UniProt O75604). As to the kind of experiment: qHTS for Inhibitors of Ubiquitin-specific Protease USP2a Using CHOP2 as the Reporter: K484 Substrate (AID 652173).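 Further: cleavage of internally quenched K48 di-ubiquitin substrate measured as rising fluorescence over time; nearly all actives have a fitted effect of over 70% in size.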 Particulars: USP2 cleavage of DiUb K48 IQF substrate, fluorescence; series mostly up to 57.5 µM. The source says:
Homeostasis of cellular proteins is maintained through a combination of synthesis and degradation. The pathway that accounts for the majority of protein degradation is the ubiquitin-proteasomal pathway. Ubiquitin (Ub) is highly conserved in all cells and the generation of a multi-Ub chain typically targets proteins for degradation by the proteasome. However, ubiquitination is highly reversible and dynamic. Deubiquitination, the reverse process, is catalyzed through the action of enzymes referred to as isopeptidases or deubiquitinating enzymes (DUBs). This group of enzymes is collectively responsible for maintaining adequate pools of free ubiquitin and regulating the ubiquitination status of cellular proteins. The class of DUBs referred to as the ubiquitin-specific proteases (USP) family functions endoproteolytically to cleave Ub chains from a wide range of protein substrates. […] Confirmed qHTS active compounds were tested in orthogonal USP2 assays utilizing a di-ubiquitin substrate labeled with a quencher on one ubiquitin and a fluorescent compound on the other, i.e. the substrate has internally quenched fluorescence or IQF (Lifesensors). In the presence of active USP2, the diubiquitin (DiUb) is cleaved and the fluorescence at 598 nm increases. […] Upon inhibition of USP2, the fluorescence signal from cleaved substrate increases less over time than in the absence of an inhibitor. […]

Each structure is given as a SMILES string. “And” between values parts separate entries of the source, which are not always exact repeats. Identical values can stand only once. A number with no mark means an inactive call. Inconclusive results are not listed. The source made the active and inactive calls. Unless noted, the call rests on the fitted dose curve; in most records, active means well fitted curve in the direction sought with a large enough effect; inconclusive means small, poorly fitted or top-dose-only effect, or another doubt; inactive means no such curve, though single readings can be large; an effect the other way counts as inactive or inconclusive.

Chain of Arylsulfatase A (Homo sapiens) (P15289 whole entry, looked up): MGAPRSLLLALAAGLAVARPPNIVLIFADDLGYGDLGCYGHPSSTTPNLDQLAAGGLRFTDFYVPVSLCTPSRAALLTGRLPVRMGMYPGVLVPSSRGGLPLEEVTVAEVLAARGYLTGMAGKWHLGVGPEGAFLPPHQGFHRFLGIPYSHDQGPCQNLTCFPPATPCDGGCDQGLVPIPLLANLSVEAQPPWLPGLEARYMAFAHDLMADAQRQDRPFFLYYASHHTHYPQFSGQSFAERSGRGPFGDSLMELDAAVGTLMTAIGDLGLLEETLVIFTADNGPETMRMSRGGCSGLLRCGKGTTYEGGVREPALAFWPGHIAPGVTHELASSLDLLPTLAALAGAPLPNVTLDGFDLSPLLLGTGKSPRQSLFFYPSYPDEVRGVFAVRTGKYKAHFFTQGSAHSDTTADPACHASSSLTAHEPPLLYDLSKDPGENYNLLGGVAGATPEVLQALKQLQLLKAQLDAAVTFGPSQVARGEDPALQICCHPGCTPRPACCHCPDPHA
Chain of Tumor necrosis factor (Homo sapiens) (P01375 whole entry, looked up): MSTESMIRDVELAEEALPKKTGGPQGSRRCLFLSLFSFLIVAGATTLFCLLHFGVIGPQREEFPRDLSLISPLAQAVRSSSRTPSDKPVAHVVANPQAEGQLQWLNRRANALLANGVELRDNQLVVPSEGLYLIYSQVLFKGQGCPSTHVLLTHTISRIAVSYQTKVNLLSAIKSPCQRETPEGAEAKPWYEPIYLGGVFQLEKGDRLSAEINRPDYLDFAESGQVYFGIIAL
Chain of Peroxisome proliferator-activated receptor alpha (Homo sapiens) (Q07869 whole entry, looked up): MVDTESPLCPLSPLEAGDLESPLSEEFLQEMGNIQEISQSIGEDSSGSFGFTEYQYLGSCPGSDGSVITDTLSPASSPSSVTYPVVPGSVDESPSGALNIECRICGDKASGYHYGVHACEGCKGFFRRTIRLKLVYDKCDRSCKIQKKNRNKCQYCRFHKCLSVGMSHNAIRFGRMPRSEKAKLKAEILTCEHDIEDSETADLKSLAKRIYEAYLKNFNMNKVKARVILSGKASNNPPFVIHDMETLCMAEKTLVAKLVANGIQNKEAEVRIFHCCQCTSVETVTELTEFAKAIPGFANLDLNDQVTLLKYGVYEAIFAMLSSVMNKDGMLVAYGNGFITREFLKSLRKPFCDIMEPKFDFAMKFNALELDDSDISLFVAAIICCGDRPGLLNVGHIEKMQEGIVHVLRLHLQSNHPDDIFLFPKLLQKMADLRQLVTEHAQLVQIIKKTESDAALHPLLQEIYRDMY
Chain of Nuclear receptor ROR-gamma (Homo sapiens) (P51449 whole entry, looked up): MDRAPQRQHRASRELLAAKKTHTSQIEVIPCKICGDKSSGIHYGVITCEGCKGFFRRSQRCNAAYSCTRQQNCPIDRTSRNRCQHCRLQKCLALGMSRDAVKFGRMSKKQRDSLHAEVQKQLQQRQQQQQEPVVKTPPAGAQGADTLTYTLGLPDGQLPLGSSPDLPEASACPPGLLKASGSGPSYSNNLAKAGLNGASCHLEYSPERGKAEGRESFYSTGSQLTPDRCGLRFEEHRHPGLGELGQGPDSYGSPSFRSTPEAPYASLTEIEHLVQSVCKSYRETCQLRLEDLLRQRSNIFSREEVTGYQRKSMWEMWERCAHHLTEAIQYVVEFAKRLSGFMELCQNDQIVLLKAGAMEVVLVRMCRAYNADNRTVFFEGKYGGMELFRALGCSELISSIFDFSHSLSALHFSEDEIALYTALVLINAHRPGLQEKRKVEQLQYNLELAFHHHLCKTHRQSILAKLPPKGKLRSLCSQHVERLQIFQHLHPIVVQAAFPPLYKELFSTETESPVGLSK
Chain of Ubiquitin carboxyl-terminal hydrolase 2 (Homo sapiens) (O75604 whole entry, looked up): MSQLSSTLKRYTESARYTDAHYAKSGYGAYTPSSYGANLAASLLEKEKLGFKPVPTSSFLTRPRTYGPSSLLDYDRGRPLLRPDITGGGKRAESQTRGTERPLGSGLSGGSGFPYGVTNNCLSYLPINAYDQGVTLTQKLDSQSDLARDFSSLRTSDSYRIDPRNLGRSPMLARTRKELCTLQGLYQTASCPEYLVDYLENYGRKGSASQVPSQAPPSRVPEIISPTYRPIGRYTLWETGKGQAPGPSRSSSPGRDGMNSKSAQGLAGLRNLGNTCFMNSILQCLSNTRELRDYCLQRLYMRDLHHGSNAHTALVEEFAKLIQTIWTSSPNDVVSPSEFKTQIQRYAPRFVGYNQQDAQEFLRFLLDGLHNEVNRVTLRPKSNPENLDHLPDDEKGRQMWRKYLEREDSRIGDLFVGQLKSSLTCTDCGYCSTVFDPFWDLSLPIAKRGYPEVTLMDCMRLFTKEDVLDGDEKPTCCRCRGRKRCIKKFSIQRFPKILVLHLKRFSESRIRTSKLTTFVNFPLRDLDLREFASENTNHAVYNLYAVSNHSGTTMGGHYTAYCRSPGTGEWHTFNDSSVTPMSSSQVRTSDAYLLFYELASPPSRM
Chain of Tyrosine-protein kinase Yes (Homo sapiens) (P07947 whole entry, looked up): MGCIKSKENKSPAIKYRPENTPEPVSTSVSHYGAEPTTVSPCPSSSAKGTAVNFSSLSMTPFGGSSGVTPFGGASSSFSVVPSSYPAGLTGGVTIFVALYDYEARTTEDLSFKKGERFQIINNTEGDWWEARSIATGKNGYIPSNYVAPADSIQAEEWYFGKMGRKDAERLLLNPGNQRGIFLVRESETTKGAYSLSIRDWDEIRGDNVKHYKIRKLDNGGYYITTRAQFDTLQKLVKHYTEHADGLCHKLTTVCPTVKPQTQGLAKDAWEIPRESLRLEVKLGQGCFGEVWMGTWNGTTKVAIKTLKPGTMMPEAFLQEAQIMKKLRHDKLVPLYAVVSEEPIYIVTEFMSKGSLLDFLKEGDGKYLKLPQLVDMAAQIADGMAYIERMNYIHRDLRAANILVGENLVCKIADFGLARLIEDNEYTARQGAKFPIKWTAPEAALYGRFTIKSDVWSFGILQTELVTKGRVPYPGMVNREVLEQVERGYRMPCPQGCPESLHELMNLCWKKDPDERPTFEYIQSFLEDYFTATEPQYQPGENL

`Nc1ccccc1`: the result in assay [1] and in [2] was inactive. In addition, the max response in assay [3] was 7.46%. Moreover, the Potency entry in assay [4] was “inactive”.
`COP(=S)(OC)Oc1ccc(SC)c(C)c1`: the outcome in [1] and in assay [2] was inactive. Besides, the max response in [3] is 6.43% and 7.61%. The Potency result in [4] was “inactive”.
For the compound `COP(=S)(OC)SCN1C(=O)c2ccccc2C1=O`, in assay [5], the activation was -1.4%. The max response in assay [3] is -0.635%.
Turning to `CCOC(=O)CC(SP(=S)(OC)OC)C(=O)OCC` (centres undefined), in assay [1], the outcome was inactive. The activation in [5] was 1.62% and 10.4% and -0.452%. The max response in assay [3] was -2.48% and 0.447% and -3.85%.
`C[C@]12CCC(=O)C=C1CC[C@@H]1[C@@H]2CC[C@@]2(C)[C@H]1CC[C@]2(C)O`: the result in assay [1] and in assay [2] was inactive. Besides, the activation in [5] was -0.473%. In addition, the max response in assay [3] was 7.27%. In [4], the Potency is 16.8 µM (active).
`CC1(C)C(C=C(Cl)Cl)C1C(=O)OC(C#N)c1cccc(Oc2ccccc2)c1` (centres undefined): in [5], the activation is 3.99%. Further, the max response in [3] is -4.65%.
In the case of `COP(=S)(OC)Oc1cc(Cl)c(Cl)cc1Cl`, the activation in assay [5] was 2.9%. Further, the max response in assay [3] was -0.715%.
Take `CC(C)(C)c1ccc(O)cc1`: in [5], the activation was 0.343%.
For the compound `CCCC(C)(COC(N)=O)COC(N)=O`, in [1], the result was inactive. In addition, the activation in assay [5] is 1.18% and -0.314%. The max response in assay [3] is -0.626% and -5.23%. Also, in [4], the Potency result is “inactive”.
For `CC(C)c1cccc(C(C)C)c1O`, the result in assay [1], in assay [6] and in [7] was inactive. In assay [5], the activation was 0.116%. For the same compound, in assay [3], the max response is -5.67%. The Potency result in assay [4] was “inactive”.
In the case of `CN1C[C@H](C(=O)N[C@]2(C)O[C@@]3(O)[C@@H]4CCCN4C(=O)[C@H](Cc4ccccc4)N3C2=O)C=C2c3cccc4[nH]cc(c34)C[C@H]21`, in assay [5], the activation was 6.16% and 6.48%. Besides, the max response in [3] was -3.76% and -6.49%.
For `COC(=O)C(c1ccccc1)C1CCCCN1` (centres undefined), the result in assay [1] and in [2] was inactive. Besides, the activation in assay [5] is 0.112% and -0.732%. The max response in assay [3] was -1.82% and 0.192%. For the same compound, the Potency entry in [4] was “inactive”.
In the case of `Oc1ccc(Cl)cc1`, the result in assay [1] was inactive. In [5], the activation is 0.502%. Besides, in assay [3], the max response was 0.582%. Moreover, the Potency entry in assay [4] was “inactive”.
As for `NCCc1ccc(O)cc1`, the result in assay [1], in assay [6] and in assay [7] was inactive. Moreover, the activation in [5] is -0.313%. The max response in assay [3] is -1.42%. The Potency entry in [4] is “inactive”.
As to `C[C@]12CCC(=O)C=C1CC[C@@H]1[C@@H]2CC[C@]2(C)C(=O)CC[C@@H]12`, the result in assay [1] was inactive. Further, the activation in assay [5] was 2.9% and -2.01%. In addition, the max response in assay [3] is -0.773% and -1.33%. Further, the Potency in assay [4] is 33.5 µM (active).
Consider `CCC(C)(C)c1ccc(O)cc1`, for which, in assay [1], the outcome was inactive. Moreover, the activation in assay [5] is 0.262% and -0.822%. Besides, the max response in assay [3] is 5.88% and -1.73%. For the same compound, the Potency result in assay [4] was “inactive”.
As to `O=P1(N(CCCl)CCCl)NCCCO1` (centres undefined), the outcome in assay [1], in assay [8], in assay [9], in assay [6] and in assay [7] was inactive. In addition, the activation in assay [5] was 0.318% and -1.16%. Besides, the max response in assay [3] was 7.32% and -1.68%. In addition, the Potency entry in assay [4] was “inactive”.
For `C[C@]1(O)CC[C@H]2[C@@H]3CCC4=CC(=O)CC[C@]4(C)[C@@]3(F)[C@@H](O)C[C@@]21C`, the outcome in assay [1] and in assay [2] was inactive. In [5], the activation is 0.165%. For the same compound, the max response in assay [3] was 3%.
As for `CC(C)NC(C)C`, the outcome in [1] was inactive. For the same compound, the activation in assay [5] is -1.71%. Besides, in [3], the max response was 0.708%. The Potency result in assay [4] was “inactive”.
As for `COc1cc(OC)c(OC)cc1C=O`, in [1], the outcome was inactive. Further, the max response in assay [3] was 0.405%. Also, in [4], the Potency result is “inactive”.
In the case of `Clc1ccc(C(c2ccc(Cl)cc2)C(Cl)(Cl)Cl)cc1`, in assay [1], the result was inactive. Also, in assay [5], the activation is 0.0892% and -0.298%. Further, the max response in assay [3] is 4.34% and 1.18%.
As for `Nc1ccccc1C(=O)O`, in [1], the result was inactive. Also, the activation in assay [5] is 3.23%. Moreover, the max response in [3] is 0.553%. The Potency entry in [4] was “inactive”.
In the case of `O=C1c2ccccc2C(=O)c2ccccc21`, the activation in assay [5] is 2.59%. Moreover, the max response in assay [3] is 0.92%.
For the compound `Cc1cc(NS(=O)(=O)c2ccc(N)cc2)no1`, the compound was called inactive in assay [10].
Take `CC(C)N(CCC(C(N)=O)(c1ccccc1)c1ccccn1)C(C)C` (centres undefined): in [6], the outcome was “inactive; inhibitor; fitted 0.1901 uM”. The outcome in [7] was inactive.
With `C=C(C)[C@H]1CN[C@H](C(=O)O)[C@H]1CC(=O)O`, the outcome in assay [6] and in assay [7] was inactive.
For `CCC1(C)CC(=O)NC1=O` (centres undefined), the result in assay [6] was inactive.
`COc1ccc2c(c1OC)C(=O)O[C@H]2[C@@H]1c2cc3c(cc2CCN1C)OCO3`: the outcome in assay [6] and in assay [7] was inactive.
